Here are results for 20 molecules from PubChem BioAssay.

Unmarked numbers belong to inactive results. For some of these results: Results with a measured potency or affinity are listed apart. Active and inactive are the calls of the source. Unless noted, no rule for the calls is given here.

Assay [1] can be described thus: antimalarial activity against Dd2 strain (AID 2302;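 active = growth inhibition above 50% at the single 2 µM test dose, taken to imply half-maximal potency below 2 µM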;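 also: 0% = DMSO untreated growth and 100% = chloroquine plus artemisinin killed control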). The conditions noted are these: P. falciparum Dd2 in RBCs, LDH growth readout, 72 h; at 2 µM; stronger effect = higher value.
Assay [2] can be described thus: human hepatoma cell viability loss – ATP luminescence, cytotoxicity control for P. falciparum antimalarial project, primary screen (AID 2303;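 active = inhibition above 50%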;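 also: 0% = DMSO wells and 100% = digitonin-killed cells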). To be noted: HepG2 viability, 24-48 h, at 10 µM, stronger effect = higher value.
Assay [3] deals with L-lactate dehydrogenase (Plasmodium falciparum (isolate CDC / Honduras)) (UniProt Q27743). Put plainly: PfLDH activity inhibition – cell lysate, 3D7 strain, counter-screen for P. falciparum growth inhibition project (AID 2304).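 Also: 0% = vehicle and 100% = reference inhibitor.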 The conditions noted are these: P. falciparum 3D7 crude extract, LDH APAD/NBT absorbance; at 2 µM; stronger effect = higher value. A general note: A counterscreen serves to expose hits that act by an unwanted route or on another target.
Chain of L-lactate dehydrogenase (Plasmodium falciparum (isolate CDC / Honduras)) (Q27743 whole entry, looked up): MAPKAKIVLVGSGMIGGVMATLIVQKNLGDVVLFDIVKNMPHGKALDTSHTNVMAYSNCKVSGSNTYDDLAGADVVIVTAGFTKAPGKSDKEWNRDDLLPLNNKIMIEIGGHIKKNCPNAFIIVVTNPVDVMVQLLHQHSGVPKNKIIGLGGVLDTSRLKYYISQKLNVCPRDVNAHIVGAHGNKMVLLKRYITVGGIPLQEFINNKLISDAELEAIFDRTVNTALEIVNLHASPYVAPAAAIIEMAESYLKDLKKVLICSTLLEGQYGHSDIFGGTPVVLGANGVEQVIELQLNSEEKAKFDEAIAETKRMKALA

The nature of assay [4]: inhibition of 3D7 malaria parasite growth – strain 3D7 (AID 2306).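 Also: 0% = DMSO wells and 100% = chloroquine plus artemisinin control wells.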 The conditions noted are these: P. falciparum 3D7 erythrocytic growth, LDH absorbance, 72 h; at 2 µM; stronger effect = higher value.
The target in assay [5] is Calcium-dependent protein kinase 1 (Plasmodium falciparum (isolate 3D7)) (UniProt P62344). Put plainly: PfCDPK1 kinase inhibitors, biochemical, TCAMS library (AID 1159585; cut-off not given, nearly all actives have IC50 up to about 0.98 µM;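 also: inhibitors leave more ATP so luminescence rises with inhibition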). To be noted: recombinant PfCDPK1, Kinase-Glo ATP depletion luminescence. In general terms: Kinase-Glo measures the ATP left after a reaction by luminescence.
Chain of Calcium-dependent protein kinase 1 (Plasmodium falciparum (isolate 3D7)) (P62344 whole entry, looked up): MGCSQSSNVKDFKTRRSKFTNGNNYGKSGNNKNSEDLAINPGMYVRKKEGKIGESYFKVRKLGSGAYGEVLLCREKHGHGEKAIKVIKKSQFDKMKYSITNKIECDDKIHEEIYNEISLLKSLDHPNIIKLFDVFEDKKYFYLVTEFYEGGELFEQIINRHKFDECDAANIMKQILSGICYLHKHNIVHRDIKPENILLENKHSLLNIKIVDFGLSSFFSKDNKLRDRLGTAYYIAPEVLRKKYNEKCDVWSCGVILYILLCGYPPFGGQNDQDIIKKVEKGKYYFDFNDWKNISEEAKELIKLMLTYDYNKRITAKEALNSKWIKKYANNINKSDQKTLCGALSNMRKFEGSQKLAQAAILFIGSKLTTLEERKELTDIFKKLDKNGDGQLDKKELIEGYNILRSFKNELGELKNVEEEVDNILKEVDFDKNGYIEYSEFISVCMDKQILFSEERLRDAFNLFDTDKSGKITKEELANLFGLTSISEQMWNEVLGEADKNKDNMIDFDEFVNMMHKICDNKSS
Assay [6] deals with Plasmodium falciparum protein kinase 6 (PK6, PF3D7_1337100) (UniProt Q8IDW1). Description: PfPK6 kinase inhibitors, biochemical, TCAMS library (AID 1159586). The conditions noted are these: recombinant PfPK6, Kinase-Glo ATP depletion luminescence.
Chain of Plasmodium falciparum protein kinase 6 (PK6, PF3D7_1337100) (Q8IDW1 1-305): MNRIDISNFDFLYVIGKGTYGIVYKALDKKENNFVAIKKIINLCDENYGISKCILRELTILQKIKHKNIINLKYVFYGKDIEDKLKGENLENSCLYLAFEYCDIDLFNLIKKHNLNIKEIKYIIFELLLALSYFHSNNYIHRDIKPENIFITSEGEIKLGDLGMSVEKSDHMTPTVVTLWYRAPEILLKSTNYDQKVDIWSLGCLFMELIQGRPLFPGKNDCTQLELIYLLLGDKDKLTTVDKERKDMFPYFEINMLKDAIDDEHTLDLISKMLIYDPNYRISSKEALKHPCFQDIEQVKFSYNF
Assay [7] has as its target Protein kinase 7 (PK7), Plasmodium falciparum 3D7 (PF3D7_0213400) (UniProt Q7YTF7). Put plainly: inhibition of Plasmodium PK7 catalytic activity – biochemical, TCAMS antimalarial set, Kinase-Glo luminescence (AID 1159587). To be noted: recombinant PfPK7, Kinase-Glo ATP depletion luminescence.
Assay [8] deals with Calcium-dependent protein kinase 4 (Plasmodium falciparum (isolate 3D7)) (UniProt Q8IBS5). Put plainly: PfCDPK4 kinase inhibitors, biochemical, TCAMS library (AID 1159588; cut-off not given, nearly all actives have IC50 up to about 0.91 µM). To be noted: recombinant PfCDPK4, Kinase-Glo ATP depletion luminescence.
Chain of Calcium-dependent protein kinase 4 (Plasmodium falciparum (isolate 3D7)) (Q8IBS5 whole entry, looked up): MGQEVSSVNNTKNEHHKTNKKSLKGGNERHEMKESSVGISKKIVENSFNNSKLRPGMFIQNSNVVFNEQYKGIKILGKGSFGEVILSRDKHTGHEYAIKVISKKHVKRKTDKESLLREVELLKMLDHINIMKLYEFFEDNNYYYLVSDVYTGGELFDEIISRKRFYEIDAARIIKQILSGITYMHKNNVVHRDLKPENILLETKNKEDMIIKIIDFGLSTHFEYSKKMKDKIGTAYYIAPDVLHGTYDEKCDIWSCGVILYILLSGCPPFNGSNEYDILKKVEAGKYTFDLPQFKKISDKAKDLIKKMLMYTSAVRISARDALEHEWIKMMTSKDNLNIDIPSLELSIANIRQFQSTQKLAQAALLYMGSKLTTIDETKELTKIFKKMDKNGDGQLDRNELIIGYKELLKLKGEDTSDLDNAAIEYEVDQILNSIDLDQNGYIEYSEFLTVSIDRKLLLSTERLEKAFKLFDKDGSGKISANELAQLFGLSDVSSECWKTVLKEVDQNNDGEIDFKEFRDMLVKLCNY

Broadly, the inhibition is the drop in the measured response relative to a control, in per cent.

Chain of Protein kinase 7 (PK7), Plasmodium falciparum 3D7 (PF3D7_0213400) (Q7YTF7 1-343): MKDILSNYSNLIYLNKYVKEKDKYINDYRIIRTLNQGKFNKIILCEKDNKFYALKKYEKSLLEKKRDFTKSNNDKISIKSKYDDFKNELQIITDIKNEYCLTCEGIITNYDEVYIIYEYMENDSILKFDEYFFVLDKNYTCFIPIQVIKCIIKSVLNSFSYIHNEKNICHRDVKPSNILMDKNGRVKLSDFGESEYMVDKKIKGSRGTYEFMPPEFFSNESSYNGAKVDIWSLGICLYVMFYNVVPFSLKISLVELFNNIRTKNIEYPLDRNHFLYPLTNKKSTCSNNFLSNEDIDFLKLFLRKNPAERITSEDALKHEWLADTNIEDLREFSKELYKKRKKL

For `O=C(CN1CCCCC1)Nc1ccc(Nc2nccc(NCC(O)c3ccccc3)n2)cc1` (stereo not given), the growth inhibition is 95% (active) in assay [1] and 101% (active) in assay [4]. Further, the inhibition in assay [2] is 62% (active); in assay [3], 3%. Moreover, the result in assay [5], in assay [6], in assay [7] and in assay [8] was inactive.

Consider `CCOc1ccc(N(CC)S(=O)(=O)c2cc(Br)cc3c2N(C(=O)C2CC2)CC3)cc1`, for which the values for the growth inhibition in assay [1] and in assay [4] were 97% (active) and 99% (active), respectively. Further, the inhibition in assay [2] was -4%; in assay [3], -5%. Besides, the outcome in assay [5], in assay [6], in assay [7] and in assay [8] was inactive.

For `c1ccc2nc(NCCCCCCCCNc3ccc4ccccc4n3)ccc2c1`, the growth inhibition in assay [1] was 37%; in assay [4] it was 100% (active). Besides, the inhibition is 52% (active) in assay [2] and -5% in assay [3]. Moreover, the outcome in assay [5], in assay [6], in assay [7] and in assay [8] was inactive.

For `Cc1cccc2[nH]c(-c3cccc(-c4ccc(NC(=O)c5ccc(=O)[nH]n5)cc4)c3)nc12`, the growth inhibition was 27% in assay [1] and 101% (active) in assay [4]. In addition, the inhibition was 18% in assay [2] and 1% in assay [3]. In addition, the outcome in assay [5], in assay [6], in assay [7] and in assay [8] was inactive.

For `COc1ccc2nccc([C@@H](O)CN3CCC(NC(=O)/C=C/c4cc(F)cc(Br)c4)CC3)c2c1`, the figures for the growth inhibition in assay [1] and in assay [4] were 50% (active) and 95% (active), respectively. The inhibition in assay [2] is 24%; in assay [3], 7%. The result in assay [5], in assay [6], in assay [7] and in assay [8] was inactive.

Consider `Cc1cccc(C(=O)Nc2ccnc(N(C)CCCN(C)Cc3cccc(O)c3)c2)c1`, for which the growth inhibition in assay [1] was 71% (active); in assay [4], 94% (active). For the same molecule, the inhibition was 27% in assay [2] and -3% in assay [3]. The result in assay [5], in assay [6], in assay [7] and in assay [8] was inactive.

In the case of `FC(F)(F)c1ccc(-c2ccc(CNC3CCN(CCN4CCOCC4)CC3)cc2)cc1`, the growth inhibition is 74% (active) in assay [1] and 103% (active) in assay [4]. Moreover, the inhibition is 44% in assay [2] and 0% in assay [3]. For the same molecule, the result in assay [5], in assay [6], in assay [7] and in assay [8] was inactive.

For the molecule `CN1CCCN(c2ccnc3cc4c(cc23)N(C(=O)c2ccc(Cl)c(Cl)c2)CC4)CC1`, the figures for the growth inhibition in assay [1] and in assay [4] were 73% (active) and 101% (active), respectively. The inhibition was 20% in assay [2] and 2% in assay [3]. For the same molecule, the result in assay [5], in assay [6], in assay [7] and in assay [8] was inactive.

As for `O=C(NCc1ccc(C(=O)NC2CCCCC2)cc1)c1ccc(O)c(-c2ccc(Cl)c(Cl)c2)c1`, the growth inhibition was -4% in assay [1] and 93% (active) in assay [4]. For the same molecule, the inhibition in assay [2] was 5%; in assay [3], -6%. Moreover, the outcome in assay [5], in assay [6], in assay [7] and in assay [8] was inactive.

Take `Cc1[nH]c(C)c(-c2ccc(-c3ccc4c(c3)OCO4)nc2)c(=O)c1Br`: the growth inhibition in assay [1] and in assay [4] was 96% (active) each time. For the same molecule, the inhibition in assay [2] was -6%; in assay [3], -8%. For the same molecule, the outcome in assay [5], in assay [6], in assay [7] and in assay [8] was inactive.

For the molecule `CCNC(=O)Nc1cccc(-c2ccc(-c3nc4c(C)cccc4[nH]3)s2)c1`, the growth inhibition is 20% in assay [1] and 96% (active) in assay [4]. In addition, the inhibition in assay [2] is 32%; in assay [3], -4%. The result in assay [5], in assay [6], in assay [7] and in assay [8] was inactive.

`Clc1cc(Nc2ncnc3sc(C#Cc4ncc[nH]4)cc23)ccc1OCc1ccccn1`: the growth inhibition is 6% in assay [1] and 101% (active) in assay [4]. In addition, the inhibition is 10% in assay [2] and -3% in assay [3]. In addition, the outcome in assay [5], in assay [6], in assay [7] and in assay [8] was inactive.

As for `COc1ccc2nccc([C@@H](O)CN3CCC(NC(=O)c4ccc(Cl)c(OC)c4)CC3)c2c1`, the growth inhibition in assay [1] is 28%; in assay [4], 87% (active). The results for the inhibition in assay [2] and in assay [3] were 26% and 5%, respectively. Also, the result in assay [5], in assay [6], in assay [7] and in assay [8] was inactive.

As for `Cc1cccc2[nH]c(-c3cccc(-c4cccc(NC(=O)c5ccncc5)c4)c3)nc12`, the growth inhibition in assay [1] was 78% (active); in assay [4], 100% (active). Further, the inhibition in assay [2] is 22%; in assay [3], -3%. The result in assay [5], in assay [6], in assay [7] and in assay [8] was inactive.

Turning to `Cc1nc(C)c(CC(=O)Nc2cccc(-c3cccc(-c4nc5ccc(C(F)(F)F)cc5[nH]4)c3)c2)s1`, the growth inhibition in assay [1] was 30%; in assay [4], 95% (active). Further, the inhibition is 49% in assay [2] and -4% in assay [3]. For the same molecule, the result in assay [5], in assay [6], in assay [7] and in assay [8] was inactive.

With `C=CCc1cc(C2CCN(CCCCNC(=O)c3ccc(-c4ccc(C#N)cc4)cc3)CC2)c(OCC(N)=O)c2c1CCCC2`, the growth inhibition in assay [1] is 92% (active); in assay [4] it was 101% (active). The inhibition in assay [2] is 43%; in assay [3], -6%. The result in assay [5], in assay [6], in assay [7] and in assay [8] was inactive.

On to `CCCCC(O)c1cc(O)c2c(c1)OC(C)(C)CC2C1=CCN(Cc2ccc3ccccc3c2)CC1` (stereo not given), for which the growth inhibition in assay [1] is 97% (active); in assay [4], 100% (active). The values for the inhibition in assay [2] and in assay [3] were 7% and 3%, respectively. Further, the result in assay [5], in assay [6], in assay [7] and in assay [8] was inactive.

For the molecule `O=C(Nc1ccc2c(c1)CCN2C1CCN(Cc2cccc(C(F)(F)F)c2)C1)c1ccco1` (stereo not given), the growth inhibition in assay [1] is 92% (active); in assay [4] it was 95% (active). Also, the inhibition in assay [2] is 4%; in assay [3], -1%. Further, the outcome in assay [5], in assay [6], in assay [7] and in assay [8] was inactive.

For `O=C(/C=C/c1ccc(-c2nc3ccc(Cl)cc3[nH]2)cc1)NCc1cccc(F)c1`, the growth inhibition in assay [1] was 68% (active); in assay [4] it was 99% (active). The inhibition in assay [2] was 1%; in assay [3] it was 2%. Further, the outcome in assay [5], in assay [6], in assay [7] and in assay [8] was inactive.

For `Oc1ccc(Cl)cc1Nc1nc(C(F)(F)F)nc2ccccc12`, the growth inhibition was 63% (active) in assay [1] and 86% (active) in assay [4]. Also, the inhibition in assay [2] was 16%; in assay [3], 5%. The result in assay [5], in assay [6], in assay [7] and in assay [8] was inactive.
